ADAM17 inh: ADAM17 inhibition, QFRET primary screen. P78536. recombinant ADAM17, EDANS/DABCYL FRET peptide cleavage. inhibition, % at 6.95 µM. 370,000 tested, 0.83% active;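 active means inhibition above the mean of compounds lying between control limits plus 3 SD, set per campaign, cut at about 8.5% in these data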;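 further: 0% = DMSO-only wells as the low control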
GC-A act: GC-A (human) enzyme activation; P16066; HEK293 GC-A cells, cGMP TR-FRET, EC30 ANP; 0% at EC30 ANP, 100% saturating ANP; activation, % at 10 µM; 370,000 tested, 0.14% active; AID 1671463; in the data active means activation above about 40%
ADAM10 inh: inhibits human ADAM10 | O14672 | recombinant ADAM10, EDANS/DABCYL FRET peptide cleavage, 3 h | inhibition, % at 7 µM | 370,000 tested, 0.62% active | AID 720582;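 active means inhibition above a per-campaign cutoff equal to the mean of compounds falling between control-based bounds plus 3 SD, cut at about 20% in these data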;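 further: 0% = DMSO wells while the 100% control is not disclosed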
FAS TE block: blocks the thioesterase domain of human fatty acid synthase | P49327 | recombinant FAS-TE, OMFH fluorogenic substrate, fluorescence endpoint | inhibition, % at 15 µM | 360,000 tested, 0.67% active | AID 602261;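 active means compounds whose normalised, plate-corrected inhibition of enzyme fluorescence in the single-dose primary screen is 50% or more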;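 further: 0% = DMSO with enzyme and 100% = substrate without enzyme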
NPR2 activator: GC-B (human) receptor activation | P20594 | HEK293-GC-B cells, CNP EC30, cGMP TR-FRET; 0% at EC30 CNP, 100% saturating CNP | activation, % at 10 µM | 370,000 tested, 0.11% active | AID 1920062;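 active means activation at 10 µM reaching about 35% in either raw or pattern-adjusted values, limit read from the data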
FAS-TE conf: FAS thioesterase (human) inhibition, confirmation | shares compounds with FAS TE block | recombinant FAS-TE, OMFH fluorogenic substrate, fluorescence | inhibition, % at 15 µM | 2,300 tested, 45% active | AID 624325;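 active means compounds inhibiting the enzyme by at least 50% at 15 µM in any one of the replicates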;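 further: 0% = enzyme with DMSO only and 100% = wells lacking enzyme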
An asterisk follows results filed as active; i = inactive; / = not tested or not shown. Hits are enriched below; roughly 2% of the tested compounds scored in any of these assays.

SMILES	ADAM17 inh	GC-A act	ADAM10 inh	FAS TE block	NPR2 activator	FAS-TE conf
N#Cc1cccc(NC(=O)OC2CCC23CCC(c2ccccc2)CC3)c1 (centres undefined)	5	0	12	/	-2	/
CSc1ccc(COC(=O)c2cc([N+](=O)[O-])ccc2N2CCOCC2)cc1	2	-7	9	66*	-3	57*
COc1ccc(/C=C2/C(=O)ON=C2C)cc1Br	-2	32	-4	-2	15	/
CCOc1ccc(NC(=O)c2cc([N+](=O)[O-])ccc2N2CCOCC2)cc1	-5	-2	-13	55*	4	65*
CN(CCO)c1cc(NCCCN2CCC(Cc3ccccc3)CC2)c2nonc2c1[N+](=O)[O-]	1	-8	4	68*	-7	42*
COc1cc(C(=O)Nc2cccc3cccnc23)cc(OC)c1OC	-3	2	2	-2	6	/
CCOC(=O)c1cc2c(=O)n3ccccc3nc2n(CC2CCCO2)c1=NC(=O)/C=C/c1ccccc1 (centres undefined)	i	1	i	80*	-7	83*
CCN(C(=O)C1CCCN1S(=O)(=O)c1cccnc1)c1ccccc1 (centres undefined)	2	3	9	/	2	/
N#Cc1cccc(-n2c(-c3ccccc3)nnc2-c2ccccc2)c1C#N	-3	-13	-5	58*	0	17
COc1ccc(-c2nnc(SCC(=O)Nc3cccc4ccccc34)n2Cc2ccco2)cc1	2	0	3	/	-1	/
O=C(CSc1nc2ccccc2c(=O)n1-c1ccc(F)c(Cl)c1)Nc1ccc2c(c1)CCC2	-3	-1	-9	61*	2	15
COc1ccc(CN2CC(=O)N3[C@H]4c5cc(C)ccc5OC[C@@H]4[C@H](c4ccccc4)[C@]3(C)C2=O)cc1	7	-3	4	41	3	/
O=S(=O)(O)c1cccc2c(N=Nc3ccc(O)c4ncccc34)cccc12	/	/	/	75*	/	/
CC(C)[C@H]1/C(=C/C2CC2)N2C(=O)C[C@H](c3cccc(C(F)(F)F)c3)N=C2N1Cc1ccc2c(c1)OCO2	1	1	6	/	-3	/
Cc1cc(-c2nnc(CSc3nnc(NC(=O)c4ccc(C(C)(C)C)cc4)s3)o2)ccc1[N+](=O)[O-]	-4	3	-1	75*	4	10
CC(=O)N1CCCN(S(=O)(=O)c2ccc3c(c2)n(C)c(=O)c(=O)n3C)CC1	-8	1	-21	/	2	/
COc1ccc(CN2C(=O)COc3ccccc3C2c2nnnn2C2CCCCC2)cc1 (centres undefined)	-5	-20	-3	/	-14	/
N#Cc1cc2sc3nnc(-c4ccncc4)n3c2cc1C#N	-4	11	-6	75*	-8	53*
COc1ccc(CCN(C)C(=O)c2oc3ccccc3c2C)cc1OC	-3	3	-3	-10	-3	/
S=C(Nc1ccc(Oc2ccccc2)cc1)NC1CCCCC1	-3	2	-7	20	7	/
Fc1c(F)c(F)c(N/N=C/c2c[nH]c3ccccc23)c(F)c1F	-5	3	1	51*	-9	58*
COC(=O)[C@]12C[C@H](CC(=O)N3CCC(c4ccccc4)CC3)C(=O)N(Cc3ccco3)C1=C[C@H](C(C)(C)C)O[C@@H]2C	4	-2	4	/	-7	/
Cc1ccc2cccc(Oc3ncnc4scc(-c5ccccc5)c34)c2n1	3	-12	1	30	-12	/
O=C1NC(Cc2ccccc2)c2nc3cc(F)ccc3c(=O)n2-c2cc3ccccc3cc21 (centres undefined)	1	-8	6	92*	5	34
COc1ccc(-c2noc(C3CCCN(C(=O)Nc4ccc5c(c4)OCO5)C3)n2)cc1 (centres undefined)	4	-6	7	/	-10	/
COc1ccc(NS(=O)(=O)c2cc(NC(=O)c3cnc(C)cn3)ccc2N2CCCCC2)cc1	8	-2	12	55*	6	28
